Assay results reported in the supplement of paper PMC3545927.
This is one part of the list. How many sequences the whole screen found active is unknown.

Molecular target: furin, P09958
Experiment: furin cleavage Z-score vs untreated control; higher = more cleavage, active = 3.5 or more, inactive = 1 or less, 8 variable residues between constant flanks
How it was run: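 Purified furin digested bead-held 8-mer peptide–cDNA fusions at 1:10 enzyme:substrate in 0.01 ml of 50 mM HEPES pH 7.5 with CaCl2 and NaCl for 7.5, 15 or 30 min. The cleavage Z-score compares sequencing counts of released DNA with furin-free reactions on a log scale, with lowess adjustment and median absolute deviation scaling.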

Chain of furin, P09958 (P09958 whole entry): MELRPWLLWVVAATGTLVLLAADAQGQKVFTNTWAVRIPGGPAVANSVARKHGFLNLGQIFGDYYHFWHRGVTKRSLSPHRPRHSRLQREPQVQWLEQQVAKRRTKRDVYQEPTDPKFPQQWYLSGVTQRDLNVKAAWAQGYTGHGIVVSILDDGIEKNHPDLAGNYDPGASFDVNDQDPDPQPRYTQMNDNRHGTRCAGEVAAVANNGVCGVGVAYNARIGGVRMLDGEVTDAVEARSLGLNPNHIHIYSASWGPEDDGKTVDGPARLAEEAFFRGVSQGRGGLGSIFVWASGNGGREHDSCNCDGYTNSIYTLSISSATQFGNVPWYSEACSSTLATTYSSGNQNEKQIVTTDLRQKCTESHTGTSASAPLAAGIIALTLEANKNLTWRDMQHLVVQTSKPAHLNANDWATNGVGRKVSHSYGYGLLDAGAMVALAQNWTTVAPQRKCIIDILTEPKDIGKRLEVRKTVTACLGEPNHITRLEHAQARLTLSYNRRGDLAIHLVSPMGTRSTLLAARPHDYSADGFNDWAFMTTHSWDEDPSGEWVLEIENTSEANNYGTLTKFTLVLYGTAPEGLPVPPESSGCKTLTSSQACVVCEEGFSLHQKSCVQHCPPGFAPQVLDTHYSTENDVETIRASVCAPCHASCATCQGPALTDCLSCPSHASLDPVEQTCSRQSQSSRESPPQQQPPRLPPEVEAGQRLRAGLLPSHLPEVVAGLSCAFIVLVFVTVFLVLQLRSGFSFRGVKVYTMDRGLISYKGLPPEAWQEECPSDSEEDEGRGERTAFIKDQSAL

Sequence | furin cleavage Z-score (7.5 min) | furin cleavage Z-score (15 min) | furin cleavage Z-score (30 min)
CAMSTNPKPQAGNASASA [HC161] | 0.554 (inactive) | -0.264 (inactive) | -0.709 (inactive)
CAELSPLLLTAGNASASA [HC491] | -1.56 (inactive) | -0.594 (inactive) | 0.347 (inactive)
CASEPCSAHLAGNASASA [HC2492] | -0.366 (inactive) | -0.474 (inactive) | -0.0579 (inactive)
CARKRRETSQAGNASASA [FS-2347] | 13.9 (active) | 14.9 (active) | 10.1 (active)
CARDSRSSERAGNASASA [FS-2654] | -1.62 (inactive) | -0.417 (inactive) | -0.301 (inactive)
CARKRRQTGQAGNASASA [FS-2701] | 9.83 (active) | 11.9 (active) | 7.6 (active)
CARKRRNTIHAGNASASA [FS-2567] | 9.29 (active) | 10.7 (active) | 9.63 (active)
CAVHKRSAERAGNASASA [FS-2854] | 2.95 | 4.06 (active) | 5.25 (active)
CARKTRFIIHAGNASASA [FS-2426] | 0.0934 (inactive) | -2.08 (inactive) | 0.575 (inactive)
CARRARHPGQAGNASASA [FS-2448] | 0.222 (inactive) | -1.48 (inactive) | -0.313 (inactive)
CAKLTPIAAAAGNASASA [HC1638] | -0.902 (inactive) | 0.513 (inactive) | -0.874 (inactive)
CARKRRDVMQAGNASASA [FS-1905] | 8.11 (active) | 9.14 (active) | 9.14 (active)
CARPRRPNGDAGNASASA [FS-1913] | -0.861 (inactive) | -0.812 (inactive) | 0.059 (inactive)
CARPRRARRDAGNASASA [FS-289] | 10.4 (active) | 10.6 (active) | 7.54 (active)
CAENLRKRRDAGNASASA [FS-585] | 13.3 (active) | 14.1 (active) | 10.9 (active)
CAGWSRARRDAGNASASA [FS-334] | 9.99 (active) | 12.4 (active) | 9.61 (active)
CAENKVVILDAGNASASA [HC1284] | -1.51 (inactive) | 0.132 (inactive) | -0.906 (inactive)
CAGAERKMRDAGNASASA [FS-653] | 2.56 | 3.75 (active) | 3.61 (active)
CASNCRHERDAGNASASA [FS-722] | 1.11 | 0.623 (inactive) | 1.08
CAGVVTSTWVAGNASASA [HC2156] | 0.312 (inactive) | -0.173 (inactive) | -0.545 (inactive)
CAPSGCPPDSAGNASASA [HC1347] | 0.626 (inactive) | 0.736 (inactive) | -1.37 (inactive)
CAACQRQKKVAGNASASA [HC1393] | 0.424 (inactive) | -0.843 (inactive) | -0.382 (inactive)
